A word on the AC50: it is the midpoint of the concentration-response curve, whichever way the signal moves.

Test [1] is described as follows: ATG_E_Box_CIS: Attagene CIS-FACTORIAL HepG2 Assay for human Enhancer Box (E-box) (AID 2282936). As to conditions: HepG2 E-box cis-reporter transcription, actives raise or lower the signal. The gist of the method: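 DMSO served as negative control and baseline for bidirectional fitting. Human hepatoma HepG2 cells, transiently transfected with cis-reporter constructs, were dosed 24 h; reporter mRNA read by RT-PCR and capillary electrophoresis.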

Test [2] in a line: ATG_M_61_CIS: Attagene CIS-FACTORIAL HepG2 Assay for M61 Transcription Factor (Internal Marker) (AID 2282937). To be noted: HepG2 Attagene CIS-FACTORIAL M61 internal marker reporter; actives raise or lower the signal. Put shortly:
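HepG2 cells transiently transfected with cis-element-driven multiple reporter transcription units, dosed for 24 h. Reporter mRNA measured by RT-PCR, 6-FAM primer-extension labelling, HpaI digestion and capillary electrophoresis; bidirectional fit versus DMSO baseline.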

Test [3] can be described thus: ATG_EGR_CIS: Attagene CIS-FACTORIAL HepG2 Assay for human Early Growth Response 1 (EGR1) (AID 2282938). As to conditions: HepG2 Attagene CIS-FACTORIAL EGR reporter mRNA; actives raise or lower the signal. Put shortly: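 HepG2 cells transiently transfected with cis-promoter-driven multiplexed reporter transcription units; reporter mRNA measured 24 h after compound dosing by RT-PCR, 6-FAM primer extension, HpaI digestion and capillary electrophoresis. Bidirectional fit versus DMSO baseline.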

Test [4] in a line: ATG_M_19_CIS: Attagene CIS-FACTORIAL HepG2 Assay for M19 Transcription Factor (Internal Marker) (AID 2282939). To be noted: HepG2 Attagene CIS-FACTORIAL M19 internal marker reporter; actives raise or lower the signal. Put shortly: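 Chemical-treated HepG2 (24 h) with MRTU constructs; reporter transcripts detected by fluorescent RT-PCR fragment analysis on capillary electrophoresis. Internal background marker, DMSO as baseline.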

Test [5] can be described thus: ATG_ERE_CIS: Attagene CIS-FACTORIAL HepG2 Assay for Estrogen Response Element (ERE) (AID 2282940). To be noted: HepG2 ERE cis-reporter, Attagene RNA transcript; actives raise or lower the signal. The gist of the method: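 Human liver cells (HepG2) bearing transiently transfected, promoter-regulated reporter units were exposed 24 h. Reporter mRNA induction was detected by capillary electrophoresis of labelled RT-PCR products and fitted bidirectionally to DMSO.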

A short description of test [6]: ATG_Ets_CIS: Attagene CIS-FACTORIAL HepG2 Assay for human Erythroblast Transformation Specific (ETS) (AID 2282941). To be noted: HepG2 ETS cis-reporter transcription, actives raise or lower the signal. The gist of the method: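 Steps: transfect HepG2 with multiple reporter units; treat compound 24 h; isolate RNA, DNase-treat, reverse-transcribe; PCR-amplify, label with 6-FAM, digest with HpaI; separate by capillary electrophoresis. Activity fitted both directions versus DMSO.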

The target in test [7] is Hepatocyte nuclear factor 3-beta (Homo sapiens) (UniProt Q9Y261). The experiment in a line: ATG_FoxA2_CIS: Attagene CIS-FACTORIAL HepG2 Assay for human Forkhead box A2 (FOXA2) (AID 2282942). As to conditions: HepG2 cis-reporter transcription factor activity, 24 h; actives raise or lower the signal. Put shortly: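 HepG2 cells transiently transfected with multiple cis-regulated reporter transcription units, dosed for 24 h. Reporter mRNA measured by RT-PCR, 6-FAM labelling, HpaI digestion and capillary electrophoresis; bidirectional fitting against DMSO baseline.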

A short description of test [8]: ATG_FoxO_CIS: Attagene CIS-FACTORIAL HepG2 Assay for human Forkhead box O (FoxO) (AID 2282943). As to conditions: HepG2 Attagene cis-reporter, FoxO element, mRNA; actives raise or lower the signal. Put shortly:
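HepG2, transient MRTU transfection (cis element, endogenous TFs). Dose 24 h. TriZol RNA → oligo(dT) RT → PCR → 6-FAM primer extension → HpaI cut → CE. Gain/loss vs DMSO.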

Test [9] is described as follows: ATG_GATA_CIS: Attagene CIS-FACTORIAL HepG2 Assay for human GATA Binding Protein (AID 2282944). To be noted: HepG2 GATA cis-element reporter, Attagene multiplex mRNA; actives raise or lower the signal. Put shortly:
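Transfected cis-reporter HepG2 cells were treated with chemicals for 24 hours. Total RNA was then converted to cDNA, amplified with reporter-specific primers and analysed by fluorescent capillary electrophoresis, using DMSO-treated wells as baseline.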

Test [10] can be described thus: ATG_GLI_CIS: Attagene CIS-FACTORIAL HepG2 Assay for human Zinc Finger Protein GLI1 (AID 2282945). As to conditions: HepG2, Attagene cis-factorial reporter mRNA, GLI element; actives raise or lower the signal. The gist of the method:
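Bidirectional curve fits relative to DMSO, using reporter mRNA levels from RT-PCR plus capillary electrophoresis. Cells were HepG2 transiently carrying cis-regulated reporter constructs, harvested 24 h after dosing.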

In test [11] the target is Bile acid receptor (Homo sapiens) (UniProt Q96RI1). The test can be described thus: ATG_IR1_CIS: Attagene CIS-FACTORIAL HepG2 Assay for human Nuclear Receptor Subfamily 1 Group H Member 4 (NR1H4), IR1 submotif (AID 2282946). To be noted: IR1 reporter transcription, actives raise or lower the signal. The gist of the method:
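Cells (human HepG2) carry transiently transfected cis-promoter reporter transcription units. Compounds are incubated 24 h, total RNA is reverse-transcribed and amplified, and labelled fragments are resolved by capillary electrophoresis. Curves use DMSO as baseline.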

Test [12] is described as follows: ATG_GRE_CIS: Attagene CIS-FACTORIAL HepG2 Assay for human Glucocorticoid Response Elements (GRE) (AID 2282947). As to conditions: HepG2 GRE cis-reporter, Attagene multiplex mRNA; actives raise or lower the signal. Put shortly:
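Assay uses human hepatoma HepG2 cells transfected with cis-promoter reporter units, exposed 24 h. mRNA from reporters detected by RT-PCR plus capillary electrophoresis; DMSO serves as negative control and baseline.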

The nature of test [13]: ATG_ISRE_CIS: Attagene CIS-FACTORIAL HepG2 Assay for human Interferon Regulatory Factor 1 (IRF1) binding to an Interferon-Stimulated Response Element (ISRE) (AID 2282948). As to conditions: HepG2 ISRE cis-reporter (Attagene), mRNA transcription readout; actives raise or lower the signal. Put shortly: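 Transfected HepG2 (multiple reporter transcription units, cis elements) dosed 24 h. RNA → oligo(dT) RT → PCR → 6-FAM primer extension → HpaI → CE. DMSO = negative control/baseline.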

Test [14] can be described thus: ATG_M_32_CIS: Attagene CIS-FACTORIAL HepG2 Assay for M32 Transcription Factor (Internal Marker) (AID 2282949).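 Note: background control marker of the multiplexed CIS panel rather than a real target.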 To be noted: HepG2 Attagene cis-factorial M32 reporter, mRNA; actives raise or lower the signal. The gist of the method:
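Internal background marker read-out: RT-PCR/capillary electrophoresis fluorescence of reporter transcripts from transiently transfected HepG2 cells after 24 h chemical exposure. Activity fitted bidirectionally relative to DMSO negative control.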

A short description of test [15]: ATG_M_06_CIS: Attagene CIS-FACTORIAL HepG2 Assay for M06 Transcription Factor (Internal Marker) (AID 2282950). To be noted: HepG2 Attagene CIS-FACTORIAL M06 internal marker reporter; actives raise or lower the signal. Put shortly: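 Cells (HepG2, transiently carrying cis-driven reporter units) receive chemical for 24 h before RNA isolation. Reporter cDNA is PCR-amplified, FAM-labelled by primer extension, HpaI-digested and sized on a capillary analyser.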

Test [16] concerns the target Hepatocyte nuclear factor 6 (Homo sapiens) (UniProt Q9UBC0). The experiment in a line: ATG_HNF6_CIS: Attagene CIS-FACTORIAL HepG2 Assay for human Hepatocyte Nuclear Factor 6 (HNF6) (AID 2282952). To be noted: HepG2 Attagene cis-factorial HNF6 reporter transcription; actives raise or lower the signal. Put shortly: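 Cells are HepG2 carrying transiently transfected cis-promoter reporter units. Treatment lasts 24 h, after which reporter transcripts are reverse-transcribed, amplified, FAM-labelled and sized by capillary electrophoresis. DMSO serves as baseline.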

Test [17] has as its target Heat shock factor protein 1 (Homo sapiens) (UniProt Q00613). The experiment in a line: ATG_HSE_CIS: Attagene CIS-FACTORIAL HepG2 Assay for human Heat Shock Transcription Factor 1 (HSE) (AID 2282953). To be noted: HepG2 HSE cis-reporter, Attagene RNA transcription; actives raise or lower the signal. Put shortly: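 Liver-derived HepG2 cells carry transiently introduced multiple reporter units governed by cis promoters. Reporter RNA measured 24 h post-dose through reverse transcription, PCR amplification, fluorescent labelling and capillary electrophoresis, normalised to DMSO.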

A short description of test [18]: ATG_MRE_CIS: Attagene CIS-FACTORIAL HepG2 Assay for human Metal Responsive Element (MRE) (AID 2282954). To be noted: HepG2 MRE cis-reporter transcription, Attagene multiplex; actives raise or lower the signal. The gist of the method: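 After a 24 h chemical exposure, transiently transfected HepG2 cells yield RNA whose reporter sequences are amplified, FAM-labelled and sized by capillary electrophoresis. Curves are fitted bidirectionally relative to DMSO.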

For test [19], the target named is Hypoxia-inducible factor 1-alpha (Homo sapiens) (UniProt Q16665). The test can be described thus: ATG_HIF1a_CIS: Attagene CIS-FACTORIAL HepG2 Assay for human Hypoxia Inducible Factor 1 (HIF1A) (AID 2282951). As to conditions: HepG2 Attagene cis-factorial HIF1a reporter transcription; actives raise or lower the signal. The gist of the method:
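HepG2 cells transiently transfected with multiplexed cis-promoter reporter units; reporter mRNA read 24 h after dosing by RT-PCR, 6-FAM primer-extension labelling, HpaI digestion and capillary electrophoresis. Bidirectional fit versus DMSO baseline.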

Test [20] in a line: ATG_PBREM_CIS: Attagene CIS-FACTORIAL HepG2 Assay for human Phenobarbital-responsive Enhancer Module (PBREM) (AID 2282955). To be noted: HepG2 PBREM cis-reporter, Attagene multiplexed transcription; actives raise or lower the signal. The gist of the method:
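HepG2 cells transiently transfected with multiple cis-regulated reporter transcription units; endogenous factor activity at the PBREM element measured as reporter mRNA 24 h after dosing, via RT-PCR and capillary electrophoresis of fluorescent fragments; bidirectional fitting versus DMSO.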

Calls of active or inactive are those of the source. Rule for the calls: active = hit-call score of the fitted dose curve at least 0.9, where 1 is the maximum; inactive = score below 0.9.

Sequence of Heat shock factor protein 1 (Homo sapiens) (Q00613 whole entry, looked up): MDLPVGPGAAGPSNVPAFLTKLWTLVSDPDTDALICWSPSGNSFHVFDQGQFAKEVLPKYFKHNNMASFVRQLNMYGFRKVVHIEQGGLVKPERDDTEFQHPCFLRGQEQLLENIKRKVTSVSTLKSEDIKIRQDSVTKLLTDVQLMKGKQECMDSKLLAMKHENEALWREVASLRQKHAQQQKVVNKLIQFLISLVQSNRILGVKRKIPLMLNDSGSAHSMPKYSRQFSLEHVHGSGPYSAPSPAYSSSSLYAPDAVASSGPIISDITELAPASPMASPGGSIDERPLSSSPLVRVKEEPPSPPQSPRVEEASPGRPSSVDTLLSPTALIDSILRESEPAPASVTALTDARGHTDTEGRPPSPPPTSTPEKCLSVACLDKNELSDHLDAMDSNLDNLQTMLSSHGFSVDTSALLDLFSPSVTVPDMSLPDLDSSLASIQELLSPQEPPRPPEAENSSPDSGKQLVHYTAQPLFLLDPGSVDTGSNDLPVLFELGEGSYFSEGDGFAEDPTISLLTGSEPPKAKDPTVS
Sequence of Hepatocyte nuclear factor 6 (Homo sapiens) (Q9UBC0 whole entry, looked up): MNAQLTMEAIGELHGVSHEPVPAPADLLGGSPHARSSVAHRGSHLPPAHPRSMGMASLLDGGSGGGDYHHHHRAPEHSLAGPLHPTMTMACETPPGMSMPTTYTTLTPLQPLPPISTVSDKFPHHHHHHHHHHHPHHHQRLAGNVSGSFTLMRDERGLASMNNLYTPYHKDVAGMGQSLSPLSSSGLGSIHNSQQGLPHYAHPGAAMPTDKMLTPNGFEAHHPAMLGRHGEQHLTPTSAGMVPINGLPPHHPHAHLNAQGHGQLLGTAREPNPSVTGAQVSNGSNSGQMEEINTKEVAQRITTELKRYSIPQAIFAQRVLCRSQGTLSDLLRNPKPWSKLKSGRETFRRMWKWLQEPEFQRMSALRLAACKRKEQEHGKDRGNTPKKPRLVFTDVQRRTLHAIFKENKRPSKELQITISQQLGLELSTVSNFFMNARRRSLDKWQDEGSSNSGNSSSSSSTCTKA
Sequence of Hypoxia-inducible factor 1-alpha (Homo sapiens) (Q16665 whole entry, looked up): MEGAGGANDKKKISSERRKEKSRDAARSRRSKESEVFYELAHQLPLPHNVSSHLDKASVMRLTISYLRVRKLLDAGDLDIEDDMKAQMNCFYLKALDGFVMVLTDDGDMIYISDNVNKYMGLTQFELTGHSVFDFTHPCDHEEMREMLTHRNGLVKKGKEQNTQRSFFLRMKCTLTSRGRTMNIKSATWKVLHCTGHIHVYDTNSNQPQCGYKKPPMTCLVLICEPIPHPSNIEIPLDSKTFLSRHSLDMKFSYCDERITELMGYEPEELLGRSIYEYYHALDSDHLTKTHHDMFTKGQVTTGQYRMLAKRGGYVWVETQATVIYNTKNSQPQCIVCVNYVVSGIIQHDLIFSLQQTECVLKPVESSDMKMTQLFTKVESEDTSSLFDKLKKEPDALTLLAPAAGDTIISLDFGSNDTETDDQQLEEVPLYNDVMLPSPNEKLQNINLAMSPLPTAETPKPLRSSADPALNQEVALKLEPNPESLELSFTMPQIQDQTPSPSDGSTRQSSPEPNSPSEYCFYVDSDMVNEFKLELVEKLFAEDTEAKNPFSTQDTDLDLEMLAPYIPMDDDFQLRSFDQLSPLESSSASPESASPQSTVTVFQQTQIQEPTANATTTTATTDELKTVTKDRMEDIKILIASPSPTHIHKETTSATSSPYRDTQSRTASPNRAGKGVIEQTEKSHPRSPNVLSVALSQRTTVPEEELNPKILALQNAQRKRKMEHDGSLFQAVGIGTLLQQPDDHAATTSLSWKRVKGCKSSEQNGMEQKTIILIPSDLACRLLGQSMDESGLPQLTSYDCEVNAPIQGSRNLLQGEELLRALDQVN
Sequence of Hepatocyte nuclear factor 3-beta (Homo sapiens) (Q9Y261 whole entry, looked up): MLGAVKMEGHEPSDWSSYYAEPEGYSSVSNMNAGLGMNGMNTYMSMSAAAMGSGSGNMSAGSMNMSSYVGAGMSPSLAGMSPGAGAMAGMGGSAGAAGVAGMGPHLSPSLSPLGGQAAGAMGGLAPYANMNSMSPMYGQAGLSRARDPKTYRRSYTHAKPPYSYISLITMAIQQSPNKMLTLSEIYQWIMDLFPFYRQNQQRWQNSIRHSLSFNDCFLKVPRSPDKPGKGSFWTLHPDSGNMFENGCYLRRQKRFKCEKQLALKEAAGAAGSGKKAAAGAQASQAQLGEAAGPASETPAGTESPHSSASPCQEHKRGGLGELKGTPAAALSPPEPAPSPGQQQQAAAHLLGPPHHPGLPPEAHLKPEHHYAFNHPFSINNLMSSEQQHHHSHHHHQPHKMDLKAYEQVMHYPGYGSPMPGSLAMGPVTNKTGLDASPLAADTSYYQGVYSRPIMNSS
Sequence of Bile acid receptor (Homo sapiens) (Q96RI1 whole entry, looked up, the tested form may be a part): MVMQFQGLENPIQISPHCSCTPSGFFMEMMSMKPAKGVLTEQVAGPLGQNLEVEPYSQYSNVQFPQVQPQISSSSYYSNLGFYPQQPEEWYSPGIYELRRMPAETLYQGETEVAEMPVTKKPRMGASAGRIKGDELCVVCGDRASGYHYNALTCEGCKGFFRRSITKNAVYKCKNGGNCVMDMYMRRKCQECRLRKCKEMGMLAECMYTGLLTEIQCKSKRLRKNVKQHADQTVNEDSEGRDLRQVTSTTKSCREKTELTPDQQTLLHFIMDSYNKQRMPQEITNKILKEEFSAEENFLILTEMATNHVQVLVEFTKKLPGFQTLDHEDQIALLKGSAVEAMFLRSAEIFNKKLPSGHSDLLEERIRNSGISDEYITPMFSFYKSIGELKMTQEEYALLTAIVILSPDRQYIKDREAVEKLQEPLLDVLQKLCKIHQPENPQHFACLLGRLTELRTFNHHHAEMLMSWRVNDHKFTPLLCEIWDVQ

For the compound `CC(=O)[C@H]1[C@H](C#N)C[C@H]2[C@@H]3CC=C4C[C@@H](O)CC[C@]4(C)[C@H]3CC[C@@]21C`, the outcome in test [1], in test [2], in test [3], in test [4], in test [5] and in test [6] was inactive. For the same compound, the call in test [7], in [8], in [9], in test [10], in test [11] and in test [12] was inactive. Further, the outcome in [13], in [14], in test [15], in test [16], in [17] and in test [18] was inactive.

On to `COC(=O)/C=C/C(C)=C\C=C\C(C)=C\C=C\C=C(C)\C=C\C=C(C)\C=C\C(=O)O`, for which the result in test [1], in test [2], in test [3], in test [4], in test [5] and in [6] was inactive. For the same compound, the outcome in test [7], in test [8], in test [9], in test [10], in test [11] and in test [12] was inactive. The result in test [13], in test [14], in test [15], in [19], in test [17] and in test [18] was inactive.

On to `O=C1CC2CC1C1CCCC21` (stereo not given), for which the result in test [1], in [2], in [3], in test [4], in test [6] and in test [7] was inactive. The compound was called inactive in [8], in test [9], in test [10], in [11], in [12] and in [13]. Further, the compound was classed as inactive in [15], in test [19], in [16], in test [17], in test [18] and in [20]. For the same compound, the AC50 in test [5] was 19.8 µM (active).

In the case of `Cc1cnc(NC(=O)C2=C(O)c3ccccc3S(=O)(=O)N2C)s1`, the result in test [1], in test [2], in [3], in [4], in [5] and in [6] was inactive. The call in [7], in [8], in [9], in test [10], in test [11] and in test [12] was inactive. Besides, the result in test [13], in [14], in test [15], in test [16], in test [17] and in test [18] was inactive.

In the case of `OCCN(CCO)c1ccccc1`, the outcome in test [1], in test [2], in [3], in [4], in test [5] and in test [6] was inactive. Further, the outcome in [7], in test [8], in [9], in test [10], in test [11] and in test [12] was inactive. Besides, the compound was called inactive in test [13], in test [14], in test [15], in [19], in test [16] and in [17]. Besides, the call in test [18] was inactive.

`CCCCOCCOC(=O)COc1nc(Cl)c(Cl)cc1Cl`: the result in [1], in test [2], in test [3], in test [4], in test [6] and in test [7] was inactive. In addition, the result in test [8], in [9], in test [10], in [11], in test [12] and in [13] was inactive. Also, the compound was called inactive in [14], in test [15], in test [19], in [16], in test [17] and in test [18]. Moreover, the AC50 in test [5] was 26.2 µM (active).

Consider `CCCCCCCC(C)=O`, for which the outcome in test [1], in [2], in [3], in test [4], in [5] and in test [6] was inactive. Besides, the compound was classed as inactive in test [7], in [8], in [9], in test [10], in test [11] and in [12]. Moreover, the compound was called inactive in [13], in [14], in [15], in test [19], in test [16] and in test [17]. Further, the compound was called inactive in test [18].

Source of the values: PubChem BioAssay (EPA / NIEHS).
